Laboratory results from PubChem BioAssay (NCI).
Compounds without any hit were thinned out: in the full panel of roughly 83,000, 20% have a hit.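 Note: values are percent growth. 100 is the growth of untreated cells, values between 100 and 0 indicate rising inhibition; between -100 and 0 indicates cell death.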 Active and inactive are the calls of the source. Rule for the calls: active = growth percent below 10; inactive = the rest.

Assays:
Test in all cases: NCI-60 one-dose screen, 48 h (100 = growth as untreated, 0 = no growth, -100 = all killed)
[1] = test system: HCT-15 colon; settings: 10 µM unless noted
[2] = test system: SNB-75 CNS; settings: 10 µM unless noted
[3] = test system: SNB-19 CNS; settings: 10 µM unless noted
[4] = test system: U251 CNS; settings: 10 µM unless noted
[5] = test system: PC-3 prostate; settings: 10 µM unless noted
[6] = test system: SK-MEL-5 melanoma; settings: 10 µM unless noted
[7] = test system: UACC-62 melanoma; settings: 10 µM unless noted
[8] = test system: LOX IMVI melanoma; settings: 10 µM
[9] = test system: SK-MEL-28 melanoma; settings: 10 µM unless noted

Measured: growth

O=C(CC(CC(=O)c1ccccc1)c1ccccn1)c1ccccc1
inactive: [1] 106% | [2] 92.6% | [3] 93.3% | [4] 99.3% | [5] 85.1% | [6] 95.4% | [7] 87.2% | [8] 94.2% | [9] 110%

CC(=O)Oc1c(Cl)cccc1-c1ccccc1
inactive: [1] 108% | [2] 103% | [3] 98.9% | [4] 90% | [5] 89.5% | [6] 101% | [8] 103% | [9] 112%

CCOS(=O)(=O)c1ccc([N+](=O)[O-])cc1
inactive: [1] 110% | [2] 87% | [3] 101% | [4] 99.2% | [5] 97.9% | [6] 102% | [7] 101% | [8] 97.7% | [9] 107%

CCCCN(C(=O)CC)c1ccccc1
inactive: [1] 108% | [2] 89.8% | [3] 99.9% | [4] 97.6% | [5] 103% | [6] 100% | [7] 99.2% | [8] 97.4% | [9] 104%
